The list is not random: actives were taken first. Their share in the collection is about 1%.
TR SRC2 fluor cs: alters Texas Red total fluorescence, flagging assay interference. TRb/SRC2 Texas Red total fluorescence interference. Potency, µM (highest dose often 106 µM), for inactives: at the top dose fluorescence change, negative = quenching. actives 0.29% (n = 280,000). AID 1479; active = well fitted curve in either direction with a large enough effect; inconclusive = small, poorly fitted or top-dose-only effect; note: potency is the fitted concentration of half-maximal effect; % is set by controls: 0 for no effect and ±100 for the full control effect
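Flags fluorescent or light-absorbing compounds by total fluorescence, S + 2P, at 555 nm excitation and 632 nm emission. Mixture: 20 nM Texas Red SRC2 peptide, 0.6 uM human TRb LBD, 1 uM T3, 5% DMSO; compound exposure 5 h at ambient temperature.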
FBPA coupling cs: counter-screen for Giardia aldolase inhibitors: coupling enzyme system; activity change, negative = inhibition, % at 58.2 µM, hits read low; coupling enzyme system counterscreen, AmpLite Red fluorescence; actives 0.67% (n = 290,000); in the data active = activity change below about -30%; note: % is set by controls: 0 for no effect and ±100 for the full control effect
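Activity here indicates interference with the coupling reaction, not aldolase inhibition. Compounds at 57.5 uM final met coupling enzymes for 10 min at RT; substrate and AmpLite Red detection followed, with a 525/598 nm fluorescence read after 20 min.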
NPSR antagonist: antagonists of human neuropeptide S receptor cAMP signaling | CHO-NPSR cells, cAMP TR-FRET, antagonist mode | Q6W5P4 | AID 1461 | actives 1% (n = 220,000) | Potency, µM (series often up to 38.3 µM), inactives show top-dose activity change, negative = inhibition, actives largely listed as inhibitors; note: potency is the fitted concentration of half-maximal effect; % is set by controls: 0 for no effect and ±100 for the full control effect; nearly all actives have a fitted effect of over 50% in size
TCR act: activates T cell receptor signaling; primary human leukocytes, anti-CD3, IL-2 HTRF, 48 h; Potency, µM (doses to about 9.22 µM), inactives show at the top dose activation of IL-2 secretion, usual class: activators; 330,000 tested, under 10 active; AID 504894; note: % of control where 0% means no effect
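Primary human leukocytes were stimulated with a-CD3 beads plus compounds for 48 hr without co-stimulation; secreted IL-2 was quantified by HTRF using a-IL-2-K (europium cryptate) and a-IL-2-d2, excited at 320nm with acceptor emission read at 665nm.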
TRb SRC2 PPI: disrupts binding of human TR beta to SRC2. Potency, µM (titrated, usually from 106 µM), for inactives: top-dose activity change, negative = inhibition, actives largely listed as inhibitors. TRbeta-SRC2 peptide binding, fluorescence polarization; receptor liganded with 1 µM T3. AID 1469. P10828. actives 0.065% (n = 280,000);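 note: potency is the fitted concentration of half-maximal effect; plate controls were bound peptide for no effect and peptide without receptor for full effect; nearly all actives have a fitted effect of over 50% in size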
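Human TRb LBD (0.6 uM) plus Texas Red-labeled SRC2 peptide (20 nM), 1uM T3, 5% DMSO, 5 hr at ambient temperature. Decreased polarization (555/632 nm) flags inhibition; data normalized to free and bound peptide controls.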
TSHR antag: blocks TSH signaling through the human TSH receptor. P16473. activity change, negative = inhibition, % at 11.5 µM. TSHR-expressing cells, TSH-stimulated cAMP HTRF, 2 h; stronger effect = lower value. actives 0.2% (n = 330,000);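 active = activity change below a set negative limit, meaning inhibition stronger than a set level, cut at about -70% in these data; inconclusive = activity change between two set negative limits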; note: % is set by controls: 0 for no effect and ±100 for the full control effect
Target sequence (P16473 whole entry, looked up): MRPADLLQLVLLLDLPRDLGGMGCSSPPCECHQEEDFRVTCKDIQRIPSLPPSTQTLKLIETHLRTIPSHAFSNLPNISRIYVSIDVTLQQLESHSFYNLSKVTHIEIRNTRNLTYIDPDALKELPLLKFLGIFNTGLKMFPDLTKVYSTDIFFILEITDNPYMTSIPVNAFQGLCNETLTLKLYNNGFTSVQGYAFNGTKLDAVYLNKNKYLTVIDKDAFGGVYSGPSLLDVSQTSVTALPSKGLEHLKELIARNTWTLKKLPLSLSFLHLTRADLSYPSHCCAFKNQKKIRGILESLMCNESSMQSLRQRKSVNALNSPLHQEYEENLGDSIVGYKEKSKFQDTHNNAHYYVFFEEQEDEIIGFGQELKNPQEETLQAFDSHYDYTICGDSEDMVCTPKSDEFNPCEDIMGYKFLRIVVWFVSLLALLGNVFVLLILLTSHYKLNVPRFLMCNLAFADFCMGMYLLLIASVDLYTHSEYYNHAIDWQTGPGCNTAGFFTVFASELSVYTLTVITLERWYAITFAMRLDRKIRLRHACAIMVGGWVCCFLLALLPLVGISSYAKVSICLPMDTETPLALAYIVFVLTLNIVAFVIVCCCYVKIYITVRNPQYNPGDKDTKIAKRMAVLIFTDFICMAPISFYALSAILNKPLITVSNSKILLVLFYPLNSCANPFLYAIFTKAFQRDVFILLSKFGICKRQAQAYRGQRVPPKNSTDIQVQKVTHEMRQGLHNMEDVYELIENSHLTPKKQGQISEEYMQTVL
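Antagonism was scored as loss of TSH-driven cAMP in TSHR cells, stimulated with 4nM TSH (EC80) for 2 hours at 37 deg C and detected by homogeneous HTRF competition immunoassay.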
* = called active by the depositor; ? = inconclusive; . = not tested or not shown; [ ] = another dose, or the depositor's remark. Unless noted, calls come from the whole dose curve; as a rule, active = well fitted curve in the direction sought with a large enough effect; inconclusive = small, poorly fitted or top-dose-only effect, or another doubt; inactive = no such curve, though single readings can be large; an effect the other way counts as inactive or inconclusive.

SMILES	TR SRC2 fluor cs	FBPA coupling cs	NPSR antagonist	TCR act	TRb SRC2 PPI	TSHR antag
CC(C)Cn1c2c(c(O)c(C(=O)Nc3ccc(F)cc3)c1=O)CCCC2	-1%	2	-19%[46.1 µM]	4%	-14%	-5
O=C(CSc1nc2ccc(Cl)cc2[nH]1)c1ccc2c(c1)OCO2	2%	-36*	-24%[46.1 µM]	0%	10%	-5
COC(=O)C1=C(C)OC(N)=C(C#N)C1c1cc(OC)c(OCC(N)=O)cc1Cl (configuration not stated)	0%	-30*	-4%[46.1 µM]	-2%	10%	-6
CCN(CC)CCOc1ccc(/C(=C(/Cl)c2ccccc2)c2ccccc2)cc1	-2%	0	10µM*	-6%	-3%	6
COc1cccc(NC(=O)CCc2nc(-c3ccccc3F)no2)c1	0%	-1	2%[46.1 µM]	2%	-8%	-2
CC1CCC/C(=C\Nc2ccc(O)cc2)C1=O (configuration not stated)	13%	-38*	-4%[46.1 µM]	-1%	28µM*	-2
O=C(O)c1cc2ccccc2cc1O	-6%[201 µM]	.	.	.	1%[201 µM]	.
CC(C)c1ccc(S(=O)(=O)c2cnc(SCC(=O)Nc3ccc4c(c3)OCCO4)[nH]c2=O)cc1	-3%	.	.	.	6%	.
CCCOc1ccc(Oc2nc(NCC(C)C)nc(N(C)C)n2)nn1	0%	.	.	.	-1%	.
CCCCS(=O)(=O)N1C2=NC(C(=O)OC)=C(C(=O)OC)[C@@H]3N(C)c4ccccc4[C@]23C[C@H]1C(=O)OC	-3%[11.2 µM]	-4	.	.	5%[11.2 µM]	.
COC(=O)C1=C(C(=O)OC)[C@@H]2N(C)c3ccc(OC)cc3[C@@]23C[C@@H](C(=O)OC)N(C(C)=O)C3=N1	-2%[11.2 µM]	-1	.	.	8%[11.2 µM]	.
COCCn1c(SCC(=O)Nc2nnc(C)s2)nnc1-c1cc2ccccc2cc1O	0%	-44*	?	-4%	7%	30
CCC(C)(C)n1nnnc1C(c1ccc2ncccc2c1)N1CCN(Cc2ccc3c(c2)OCO3)CC1 (configuration not stated)	2%	0	7.9µM*	.	2%	-6
CS/C(=N\O)C(=O)N(C)C	0%[201 µM]	.	.	.	2%[201 µM]	.
CCC1CN(C(=O)Nc2ccccc2C(F)(F)F)c2ccccc2S1 (configuration not stated)	4%	.	.	.	-1%	.
COCC(=O)Nc1ncc(S(=O)(=O)c2ccc([N+](=O)[O-])cc2)s1	-5%	2	10%	.	-6%	-4
O=C(COc1ccccc1)N(Cc1ccco1)c1ccc(O)cc1	-1%	9	5%[46.1 µM]	0%[46.1 µM]	-7%	5
CCOC(=O)c1c(NC(=O)C(C)Sc2cn(CCNC(=O)c3c(F)cccc3F)c3ccccc23)sc2c1CCC2 (configuration not stated)	5%	.	.	.	6%	.
O=C(O)c1ccc(NC2=C(N3CCOCC3)C(=O)c3ccccc3C2=O)cc1	-2%	-28	-38%	-2%	5%	-4
COc1cccc(CNC(=O)CN2C(=O)CCCc3ccccc32)c1OC	20µM*[quencher]	.	.	.	-9%	.
Oc1ccc2ccccc2c1N=Nc1ccccn1	-14%	2	7.9µM*	12%	4%	-10
C=C(C)C(=O)OC1(C(F)(F)F)Oc2cc(C)ccc2NC1=O (configuration not stated)	-2%	1	10µM*	-8%	-25%	-20
CC(=O)N1CCc2nc3sc(C(=O)Nc4ccc(Cl)cc4F)c(N)c3c(C(F)(F)F)c2C1	6%	.	.	.	-4%	.
CC(C)(C)C1CCC(=NNc2nc3ccccc3[nH]2)CC1 (configuration not stated)	-6%	1	9%	2%	4%	0
O=C1c2ccccc2-c2onc3ccc(N4CCCC4)c1c23	45µM*[fluorescent]	-50*	13µM*	4%	40µM*	-18
SMILES	TR SRC2 fluor cs	FBPA coupling cs	NPSR antagonist	TCR act	TRb SRC2 PPI	TSHR antag
Brc1ccc2[nH]ncc2c1	-1%	2	21%[46.1 µM]	-8%[46.1 µM]	2%	10
COc1cc(C(c2c(C)[nH][nH]c2=O)c2c(C)[nH][nH]c2=O)ccc1OCc1ccc([N+](=O)[O-])cc1	-7%	-35*	-12%[46.1 µM]	1%	?	-11
Cc1c(CCOC(=O)CC23CC4CC(CC(C4)C2)C3)sc[n+]1CC(=O)c1ccc(Br)cc1	-1%	-1	10µM*	-14%	-6%	.
CCN(CC(=O)Nc1c(C(=O)OC)[nH]c2ccc(C)cc12)c1ccc2c(c1)OCO2	-4%	-38*	-13%[46.1 µM]	3%	-11%	2
COc1ccc(OCc2ccc(-c3nc(C#N)c(NC(C)c4ccccc4)o3)o2)cc1 (configuration not stated)	3%	.	.	.	-3%	.
CCOC(=O)c1cc(-c2ccccc2)nn1-c1ccccn1	-1%	-34*	-18%[46.1 µM]	.	1%	12
O=C(c1ccco1)[C@@H]1[C@@H]2C(=O)N(c3ccccc3)C(=O)[C@@H]2C2c3ccccc3C=CN21 (some centres not stated)	4%	-47*	-9%[46.1 µM]	3%	-29%	-6
Cc1ccc2c(c1)C(c1ccccc1)N(C(=O)Cc1ccc(F)cc1)CC(=O)N2 (configuration not stated)	-1%	.	.	.	3%	.
CC(C)(C)c1cccc(Cn2nnc3ccccc32)c1O	.	.	.	2%	.	-77*
COc1cc(C(c2c(C)[nH][nH]c2=O)c2c(C)[nH][nH]c2=O)ccc1OC(=O)c1cccc([N+](=O)[O-])c1	-2%	-16	-29%[46.1 µM]	3%	?	19
Nc1cc(=O)[nH]c(SCC(=O)NC2CCCc3ccccc32)n1 (configuration not stated)	-2%	2	8%	-30%	0%	15
Cc1ccc(-c2cn3nc(N4CCCC(C(=O)Nc5ccc(F)cc5)C4)sc3n2)cc1 (configuration not stated)	-2%	.	.	.	0%	.
CCOC(=O)c1c(-c2ccco2)csc1N	-5%	-31*	-7%[46.1 µM]	-5%	-2%	7
N=C(N)N=Nc1c(O)[nH]c2ccc(Br)cc12	-3%	1	-53%	.	0%	-1
CCN1CCN(c2oc(-c3ccc(COc4ccccc4C)o3)nc2C#N)CC1	28µM*[quencher]	.	.	.	-11%	.
CCOC(=O)c1nc(C)sc1-c1ccnn1S(=O)(=O)c1ccc(C)cc1	-1%	1	51%	0%	-11%	-78*
O=C1OC2(c3ccccc31)c1cc(I)c(O)c(I)c1Oc1c2cc(I)c(O)c1I	40µM*[fluorescent]	-9	.	.	?	-114*
O=C(CNc1cccc2ccccc12)N/N=C/c1ccccn1	-3%	-17	12%	-1%	1%	-1
CC(=O)OCCNc1cc(Sc2nc3ccccc3[nH]2)c2nonc2c1[N+](=O)[O-]	12%	1	?	-2%[46.1 µM]	6%	-88*
O=C(OCn1ncc(Br)c(Br)c1=O)c1c(F)cccc1F	-4%	0	2.5µM*	.	-2%	-13
Cc1cccc(NC(=O)Cn2nc(-c3ccccc3)c3cnc4ccccc4c32)c1	-2%	.	.	.	6%	.
COc1ccccc1OCC(=O)NNC(=O)C1CCN(c2ncnc3sc(C)c(C)c23)CC1	.	.	.	.	.	5
COc1ccccc1C1CC(=O)Oc2cc3c(cc21)OCO3 (configuration not stated)	-5%	-26	.	.	-3%	.

Source: PubChem BioAssay (National Center for Advancing Translational Sciences (NCATS))
